Assay outcomes deposited in PubChem by several laboratories.
PRMT1 FP inh – inhibitors of human PRMT1; recombinant PRMT1, activity-based probe fluorescence polarization; hit rate 1.3% among 370,000; inhibition, % at 2.79 µM; AID 652257;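 active means inhibition above about 21% made by adding two undisclosed values, limit read from the data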
ALR H2O2 inh – inhibitors of human sulfhydryl oxidase ALR; P55789; purified ALR, DTT oxidation, H2O2 HRP-luminol luminescence; inhibition, % (no concentration beside the values); hit rate 3.8% among 290,000; AID 485317;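 active means mean replicate inhibition above about 79%, with every replicate also reaching it, limit read from the data; inconclusive means only one of the two criteria met; inactive means mean below limit and not every replicate reaching it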
Rtt109 HAT inh – C. albicans Rtt109 histone acetyltransferase inhibition; hit rate 0.16% among 330,000; inhibition, % at 34.9 µM; purified Rtt109/Vps75, ThioGlo CoA-SH fluorescence, 4 h; Q5AAJ8;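 active means inhibition of at least 50% in every replicate; inconclusive means best replicate reaches 50% inhibition but some replicates fall short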
rCAG binder – molecules binding r(CAG) RNA repeats; r(CAG) RNA repeat, TO-PRO-1 dye displacement fluorescence; inhibition, % at 3 µM; hit rate 1.3% among 370,000; AID 651821;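 active means inhibition above the plate cutoff, the mean of all test compounds on that plate plus 3 SD, cut at about 35% in these data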;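 further: 0% = DMSO alone and 100% = 100 µM mitoxantrone as full dye displacement; higher means more dye released from RNA so lower well fluorescence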
ABHD5 PLIN5 PPI – blocks binding of human ABHD5 to perilipin-5; hit rate 0.78% among 360,000; inhibition, % at 4 µM; Q00G26+Q8WTS1; AID 602281; Split G. princeps luciferase complementation, luminescence, 4 h;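 active means inhibition above the mean inhibition across every tested compound plus 3 SD, cut at about 22% in these data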;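 further: 0% = DMSO only wells and the 100% control is not disclosed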
Target sequence (Q00G26 whole entry, looked up): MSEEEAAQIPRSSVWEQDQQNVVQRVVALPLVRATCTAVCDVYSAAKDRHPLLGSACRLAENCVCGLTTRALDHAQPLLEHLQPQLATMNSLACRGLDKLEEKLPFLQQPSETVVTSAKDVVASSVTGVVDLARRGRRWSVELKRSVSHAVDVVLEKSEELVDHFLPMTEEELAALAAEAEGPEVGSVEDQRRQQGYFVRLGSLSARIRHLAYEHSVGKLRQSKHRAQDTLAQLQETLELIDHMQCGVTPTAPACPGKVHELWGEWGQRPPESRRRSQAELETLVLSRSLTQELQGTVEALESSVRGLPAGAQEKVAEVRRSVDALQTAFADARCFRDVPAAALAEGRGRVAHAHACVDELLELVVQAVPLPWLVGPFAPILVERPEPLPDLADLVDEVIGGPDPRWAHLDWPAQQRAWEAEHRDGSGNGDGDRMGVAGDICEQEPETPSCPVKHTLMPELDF
Target sequence (Q8WTS1 whole entry, looked up): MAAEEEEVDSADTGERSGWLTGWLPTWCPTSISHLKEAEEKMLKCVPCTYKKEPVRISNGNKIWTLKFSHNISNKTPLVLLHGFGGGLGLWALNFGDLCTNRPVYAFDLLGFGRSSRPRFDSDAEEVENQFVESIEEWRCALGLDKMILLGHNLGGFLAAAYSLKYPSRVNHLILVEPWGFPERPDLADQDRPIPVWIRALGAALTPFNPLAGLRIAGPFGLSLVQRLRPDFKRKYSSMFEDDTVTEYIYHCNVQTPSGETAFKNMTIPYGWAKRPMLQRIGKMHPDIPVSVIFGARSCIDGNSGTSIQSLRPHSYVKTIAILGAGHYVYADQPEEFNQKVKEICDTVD
LANA-H2A inh – blocks KSHV LANA binding to histone H2A/H2B. inhibition, % (concentration not given with the values). cell-free LANA-H2A/H2B peptide, fluorescence polarization. hit rate 0.6% among 320,000; in the data active means inhibition mostly above about 10%, no sharp cut-off; inactive means mostly below about 6.7%
Starred values were filed as active, the others as inactive; i = inactive; ? = inconclusive; nt = no result shown. Shown are actives, neighbours in structure and some others; about 5.9% of the full set was active somewhere.

SMILES	PRMT1 FP inh	ALR H2O2 inh	Rtt109 HAT inh	rCAG binder	ABHD5 PLIN5 PPI	LANA-H2A inh
C/C(=N/Nc1ccc([N+](=O)[O-])cc1)c1c[nH]c2ccccc12	7	55	-3	34	2	-3
CCOc1ccc(NC(=O)CSc2nncc(=O)n2N)cc1	34*	96*	19	0	-7	-5
COc1ccc(-c2nnc3sc(-c4ccco4)nn23)cc1OC	0	99*	1	3	-4	1
CCCCS(=O)(=O)NC(=O)C1(C)CCN1C(=O)C/C=C/c1ccccc1 (centres undefined)	-2	nt	nt	9	3	nt
O=C(COc1ccccc1[N+](=O)[O-])N/N=C/c1ccc(O)cc1	-3	nt	-4	1	3	nt
Oc1ccccc1C=NC(N=Cc1ccccc1O)c1ccccc1O (centres undefined)	6	nt	nt	6	nt	nt
CN[C@H]1C[C@H]2c3[nH]c4c(-c5cccc(C)c5)cccc4c3CCN2C(=O)[C@H]1[C@H](C)O	-1	nt	nt	3	nt	nt
CC[C@@]1(c2ccc(C)cc2)C(=O)N(C(=O)OC(C)C)N1C(=O)OC(C)C	-3	nt	nt	-1	nt	nt
COC(=O)CNC(=O)C1Nc2ccccc2C2C=CCC12 (centres undefined)	37*	-15	4	24	9	-2
N#Cc1cc(Oc2ccccc2)c(-n2nnc3ccccc32)cc1C#N	2	nt	-6	5	-4	26*
CC(C)(C)NC(=O)CC1C[C@H](C(=O)N2CCCCC2)[C@@]2(CCc3ccccc3)c3[nH]c4ccccc4c3CCN2C1=O (some centres undefined)	-1	-1	6	0	-5	32*
Cc1ccc(N2CCN(S(=O)(=O)c3nnc(NC(=O)c4ccco4)s3)CC2)cc1	1	97*	-9	20	-4	4
Cc1oc(C(=O)O)cc1CSCc1cc(C(=O)O)c(C)o1	11	99*	-1	6	-1	-1
Oc1ccc2ccccc2c1N=Nc1ccccc1F	-2	-22	33	10	5	-5
CN(C)/C=N/c1nc(-c2ccc3c(c2)OCO3)cs1	-1	98*	nt	2	-1	-3
CCN(CCCNC(=O)COc1cc(=O)n(C)c2ccccc12)c1cccc(C)c1	0	98*	-11	-3	1	-1
COC(=O)[C@]12C[C@H](CC(=O)NCC34CC5CC(CC(C5)C3)C4)C(=O)N(CCC3=CCCCC3)C1=C[C@H](C(C)C)O[C@@H]2C1CC1	-3	nt	nt	9	nt	nt
COc1cc2c(cc1OC)C1CCc3cc4c(cc3C1N=C2)OCO4 (centres undefined)	3	nt	nt	2	3	nt
CCCC(=O)Nc1ccc(NC(=O)c2ccccn2)cn1	4	-6	-3	0	-3	39*
CSc1cccc(NC(=O)c2ccco2)c1	8	98*	-3	3	-4	3
CN1C(=O)[C@@](O)(c2cccn2C)c2cc(Cl)ccc21	2	nt	nt	0	nt	nt
O=C1C(=O)N(c2ccc(O)cc2)C(c2ccccc2[N+](=O)[O-])/C1=C(\O)c1ccccc1 (centres undefined)	7	85*	4	4	-2	-2
Cc1csc(Nc2ccccc2)[n+]1-c1ccccc1	1	99*	9	-4	-8	5
CCOC(=O)[C@]12CCC=C1N(Cc1ccco1)C(=O)[C@H](CC(=O)NCC1CCCCC1)C2	1	nt	nt	3	1	nt
CCOC(=O)/C(C#N)=C\c1cn(C)c2ccccc12	-1	3	-7	1	-1	2
SMILES	PRMT1 FP inh	ALR H2O2 inh	Rtt109 HAT inh	rCAG binder	ABHD5 PLIN5 PPI	LANA-H2A inh
O=C1CCCCN1CC(=O)N1CCCC(Nc2ccc(F)cc2)C1 (centres undefined)	-8	91*	-8	-2	5	-3
COc1cc(C=NNC(=O)CN2CCN(Cc3ccc(C)cc3)CC2)cc(OC)c1O	-3	nt	nt	1	nt	nt
COc1ccccc1P(=O)(Cc1ccccc1[N+](=O)[O-])c1ccccc1 (centres undefined)	-2	1	2	-3	5	4
O=C(NCc1ccco1)c1cnn2c(C(F)(F)F)cc(-c3ccccc3)nc12	0	3	5	1	3	-3
O=C(O)c1ccc(NS(=O)(=O)c2cccc(C(=O)Nc3ccc(Br)cc3)c2)cc1	1	-5	0	13	-2	-2
O=C(CS)Nc1ccc2ccccc2c1	12	97*	-4	10	-11	0
O=C(NCc1n[nH]c(=S)n1-c1ccc(Cl)c(Cl)c1)c1ccco1	7	85*	6	4	6	1
COc1cccc(-n2nnnc2SCC(=O)Nc2ccccc2OC)c1	2	-1	5	-3	-3	-5
CCOc1ccc2nc(N(CCCN(C)C)C(=O)c3ccc4c(c3)CCCC4)sc2c1	0	-22	13	-3	12	4
COc1ccc2nc(NC(=O)CSCc3c(C)noc3C)sc2c1	-2	1	-9	3	-3	2
CC1CCN(c2ccc(-c3cccc(NC(=O)C(F)(F)F)c3)nn2)CC1	9	1	8	-2	6	4
O=C(O)c1cccc(-c2ccc(/C=c3/sc4nc5ccccc5n4c3=O)o2)c1	24*	nt	4	28	-1	1
Cc1cc(C(=O)Nc2ccccc2C(=O)O)oc1C	-5	98*	2	2	2	0
CCn1cc(/C=C/C(=O)Nc2ccc(C)cc2Br)cn1	-2	-6	6	-4	-4	-6
Cc1ccc(C)c(NC(=S)Nc2ncccc2C)c1	2	79*	-2	-4	-2	-2
CCc1c(-c2ccc(OC)cc2)ncn1Cc1cccc(-c2ccccc2)c1	2	nt	nt	4	6	nt
Cc1cccc(NC(=O)Nc2ccccc2C(=O)N2CCCC2)c1	-1	nt	nt	-1	nt	nt
NS(=O)(=O)c1ccc(CCNc2nn3c(-c4cccc(OC(F)(F)F)c4)cnc3s2)cc1	-2	nt	nt	7	-12	nt
O=c1cc2oc3cc(O)c(O)cc3c(-c3ccccc3O)c-2cc1O	nt	nt	-4	nt	13	nt
CCOc1ccc(N/C(SCc2cccc([N+](=O)[O-])c2)=C(/C#N)C(N)=O)cc1	-3	99*	-4	2	-3	i
COc1cccc(C(=O)N2CCCC(Nc3ccc(C)c(C)c3)C2)c1 (centres undefined)	-1	98*	4	-5	-2	-1
COC(=O)c1c(NC(=O)c2nc3ccccc3s2)sc2c1CCN(C(C)=O)C2	nt	-3	-3	nt	-11	-2
